Experimental data reported in PubChem BioAssay (NCATS).
Records with an inconclusive call do not appear. Values without a mark were called inactive. Calls follow the shape of the dose curve; as a rule, active = well fitted inhibition curve with a large enough effect; inconclusive = small, poorly fitted or top-dose-only effect; inactive = flat fitted curve, though single readings scatter.

Biological target: Luciferin 4-monooxygenase (Photinus pyralis) (UniProt P08659)
Test: Biochemical firefly luciferase enzyme assay for NPC (AID 624030);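 also: purified P. pyralis luciferase at 10 nM with luciferin and ATP substrate; 0% = DMSO and -100% = full luciferase inhibition by PTC124 control; nearly all actives have a fitted effect of over 70% in size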
Details: purified P. pyralis luciferase, luminescence, 5 min; series mostly up to 58.6 µM; activity change, negative = inhibition: at the top concentration
Method in brief: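 Counter-screen for direct inhibition of the luciferase enzyme by approved-drug library compounds, run at 10 nM enzyme in 50 mM Tris acetate (final). Luminescence was read within 5 min of enzyme-buffer addition and normalized to PTC124 versus DMSO (0%).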

Chain of Luciferin 4-monooxygenase (Photinus pyralis) (P08659 whole entry, looked up): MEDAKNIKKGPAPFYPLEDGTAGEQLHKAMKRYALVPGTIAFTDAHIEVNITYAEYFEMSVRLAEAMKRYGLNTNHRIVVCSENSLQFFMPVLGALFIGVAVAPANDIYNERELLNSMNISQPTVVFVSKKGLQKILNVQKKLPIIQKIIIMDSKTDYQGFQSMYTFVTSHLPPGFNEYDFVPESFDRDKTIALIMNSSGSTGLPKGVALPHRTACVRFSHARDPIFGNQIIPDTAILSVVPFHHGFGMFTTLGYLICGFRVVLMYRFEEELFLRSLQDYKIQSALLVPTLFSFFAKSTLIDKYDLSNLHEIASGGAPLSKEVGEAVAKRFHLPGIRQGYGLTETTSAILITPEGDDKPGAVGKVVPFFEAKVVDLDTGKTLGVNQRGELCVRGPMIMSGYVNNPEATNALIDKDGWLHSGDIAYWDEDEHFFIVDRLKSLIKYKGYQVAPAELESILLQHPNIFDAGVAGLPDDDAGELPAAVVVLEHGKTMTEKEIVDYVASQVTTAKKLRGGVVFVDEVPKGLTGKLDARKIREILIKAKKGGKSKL

First: CCC1(C2=NCCN2)Cc2ccccc2O1 (stereo unspecified)
Second: CN1C[C@H](CNC(=O)OCc2ccccc2)C[C@@H]2c3cccc4c3c(cn4C)C[C@H]21
The “activity change, negative = inhibition” value of the first is lower: 1.49% for the first, 7.47% for the second.

Compared with `CC[C@@H](CO)NC(=O)[C@@H]1C=C2c3cccc4c3c(cn4C)C[C@H]2N(C)C1`, `FC(F)(F)c1cccc(C2=CCN(CCc3ccc4ccccc4c3)CC2)c1` is lower in “activity change, negative = inhibition” value: 4.3% for the first, -1.1% for the second.

Compared with `CC[N+](CC)(CC)CC`, `NN=C(N)N` is lower in “activity change, negative = inhibition” value: 1.48% for the first, -1.29% for the second.
